Assay outcomes: PubChem BioAssay, The Scripps Research Institute Molecular Screening Center
COUP-TFII inh = NR2F2 (human) inhibition, primary screen. actives 0.7% (n = 370,000). inhibition, % at 8.6 µM. AID 686940. HEK293T NGFI-A luciferase reporter, luminescence;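 active means inhibition above a per-plate cutoff, mean inhibition of test wells between control levels plus 3 SD, cut at about 38% in these data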;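 further: cells cotransfected with COUP-TFII expression vector driving the NGFI-A reporter; 0% = median of COUP-TF2 test wells and 100% = reporter-only cells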
GalR3 antagonist = antagonists of human GalR3; O60755; HEK293 GalR3-CNG cAMP membrane potential fluorescence; galR3 body fused to GalR1 C-terminus; inhibition, % at 3 µM; actives 0.44% (n = 360,000);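 active means inhibition above the screen-wide average plus 3 SD, cut at about 13% in these data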;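 further: forskolin and galanin both at EC90 stimulate the cells; cAMP rise reported by CNG channel membrane potential dye signal; 0% = forskolin plus galanin with DMSO and 100% = forskolin alone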
SRC2 inh = human SRC2 (NCOA2) inhibition. HEK293 GAL4-SRC2 luciferase reporter, luminescence. actives 0.17% (n = 370,000). AID 651957. Q15596. inhibition, % at 9 µM;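 active means inhibition above the mean inhibition of all tested compounds plus 3 SD, set per campaign, cut at about 52% in these data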;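 further: 0% = DMSO treated cells and 100% = cells given Gossypol at 36 µM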
LRH-1 inv ag = suppresses constitutive activity of human LRH-1; O00482; HEK293T StAR-luciferase reporter, LRH-1 transfected, 24 h; inhibition, % at 3.6 µM; actives 0.13% (n = 360,000);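 active means inhibition above the mean inhibition of all tested compounds plus 3 SD, cut at about 73% in these data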;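 further: 0% = DMSO wells and 100% = reporter-only cells lacking LRH-1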
Target sequence (O00482 whole entry, looked up): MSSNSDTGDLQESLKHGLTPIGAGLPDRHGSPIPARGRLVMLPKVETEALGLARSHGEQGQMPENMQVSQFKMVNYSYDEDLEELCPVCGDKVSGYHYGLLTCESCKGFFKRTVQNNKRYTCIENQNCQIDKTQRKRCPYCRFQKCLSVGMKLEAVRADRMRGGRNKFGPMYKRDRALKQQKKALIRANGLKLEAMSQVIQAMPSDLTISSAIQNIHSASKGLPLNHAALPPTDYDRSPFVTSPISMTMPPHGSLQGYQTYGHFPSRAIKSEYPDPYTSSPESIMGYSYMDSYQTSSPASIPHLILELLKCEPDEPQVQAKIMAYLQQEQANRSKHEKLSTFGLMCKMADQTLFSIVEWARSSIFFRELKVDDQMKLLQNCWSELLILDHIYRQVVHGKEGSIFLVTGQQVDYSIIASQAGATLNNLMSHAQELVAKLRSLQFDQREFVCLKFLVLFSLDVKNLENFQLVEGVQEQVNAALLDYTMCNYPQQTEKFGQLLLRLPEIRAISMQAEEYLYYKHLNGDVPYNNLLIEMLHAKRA
NCOA1 inh = human NCOA1 inhibition. Q15788. HEK293 GAL4-SRC1 luciferase reporter, luminescence. inhibition, % at 3.6 µM. actives 0.12% (n = 360,000). AID 588354;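 active means inhibition above the campaign mean plus 3 SD, with each screening campaign given its own cutoff, cut at about 60% in these data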;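 further: 0% = DMSO treated cells and 100% = gossypol at 36 µM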
SRC3 inh = inhibits human SRC3 coactivator; Q9Y6Q9; HEK293 GAL4-SRC3 luciferase reporter, luminescence; inhibition, % at 3.6 µM; actives 0.17% (n = 360,000);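 active means inhibition above a per-campaign cutoff, the mean of all compounds plus 3 SD, cut at about 60% in these data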;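 further: 0% = DMSO-treated cells and 100% = gossypol-treated cells at 36 µM; higher means less SRC3-driven luciferase light from the GAL4 reporter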
VP16 Luc counter = inhibits VP16 reporter, flagging COUP-TFII antagonist hits; actives 25% (n = 2,500); inhibition, % at 8.5 µM; HEK293 Gal4-VP16 luciferase reporter, luminescence; AID 687007; shares compounds with COUP-TFII inh; in the data active means inhibition above about 13%
COUP-TFII conf = confirmation of human COUP-TFII (NR2F2) inhibitors. shares compounds with COUP-TFII inh. HEK293 NGFI-A luciferase reporter, luminescence. inhibition, % at 8.5 µM. actives 45% (n = 2,500);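 active means mean inhibition over three repeats above a set limit taken from the earlier primary screen, cut at about 38% in these data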;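 further: 100% = cells given the luciferase reporter alone without the COUP-TF2 vector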
* = called active by the depositor; nt = no result given. An excerpt weighted towards active compounds, which were near 1.1% of everything screened.

SMILES | COUP-TFII inh | GalR3 antagonist | SRC2 inh | LRH-1 inv ag | NCOA1 inh | SRC3 inh | VP16 Luc counter | COUP-TFII conf
C[C@@H]1COc2cc(F)ccc2S(=O)(=O)N1C | 5 | nt | -7 | nt | nt | nt | nt | nt
Fc1ccc(-n2nnnc2-c2cnc(-c3cccs3)nc2C(F)(F)F)cc1 | 53* | -4 | 28 | 5 | 30 | 26 | 9 | 38*
c1ccc(CN2CCN(c3ncccn3)CC2)cc1 | 12 | 2 | 20 | 20 | -18 | 12 | nt | nt
COc1ccc(-c2sc3ccc(N4CCOCC4)cc3c2C#CCO)cc1 | 74* | 8 | 21 | 34 | 7 | 12 | -11 | 53*
CCOC(=O)N1CCN(C(=O)C[C@@H]2C(=O)N3CCCC4=C3[C@@]2(C(=O)OCC)CCC4)CC1 | 7 | nt | -15 | nt | nt | nt | nt | nt
CSc1ccc(NC(=O)Nc2cccn(Cc3ccccc3F)c2=O)cc1 | 39* | -9 | -21 | -23 | -15 | -18 | -73 | -8
Cc1cc(Br)ccc1NC(=O)CN(C)C(=O)C1CCN(c2ncnc3sc(C)c(C)c23)CC1 | 47* | -5 | 51 | 11 | 20 | 31 | 10 | 37
O=C(O)c1cccc(CSc2nnc(-c3ccc(Cl)cc3)o2)c1 | 40* | -4 | 55* | -2 | -4 | 0 | 37* | 9
CCC(=O)N1CCN(c2ccc(NC(=O)COc3ccccc3Cl)cc2)CC1 | 50* | -4 | 30 | 8 | 4 | 7 | 6 | 29
CC(C)c1ccc(/C=N/Nc2ccc(C(=O)O)cc2)cc1 | 52* | -4 | 1 | -97 | 36 | 36 | -119 | 37*
COc1ccc2c(c1)[nH]c1c(N3CCN(Cc4ccc5c(c4)OCO5)CC3)ncnc12 | 46* | -2 | 8 | 51 | 6 | 24 | 10 | 65*
O=C(Cn1cnc2ccccc21)Nc1ccc(SC(F)F)cc1 | 70* | 74* | 23 | 34 | -6 | 20 | -4 | 46*
CC(=O)OC[C@]1(OC(C)=O)C[C@@]23CC[C@H]4[C@@](C)(CCC[C@@]4(C)C(=O)O)[C@@H]2CC[C@@H]1C3 | 11 | -1 | 2 | -6 | -5 | 4 | nt | nt
CS(=O)(=O)c1ccc(NC(=O)c2cccc(S(=O)(=O)N3CCN(Cc4ccccc4)CC3)c2)cc1 | 41* | -4 | -2 | 8 | -22 | 19 | -6 | 16
CN(CCCOC(=O)c1cc2ccccc2o1)C1CN(Cc2cn(Cc3ccc([N+](=O)[O-])cc3)nn2)S(=O)(=O)C1 (stereo unspecified) | -6 | nt | 9 | nt | nt | nt | nt | nt
CCOc1ccc(CCNC(=O)c2cc3sccc3n2Cc2ccccc2)cc1OCC | 40* | nt | nt | nt | nt | nt | -5 | 18
COc1cccc(C2=NCCc3cc4c(cc32)OCO4)c1OC | -15 | 1 | 14 | 10 | 6 | 7 | nt | nt
Cc1ccccc1C(=O)N[C@H](C(=O)N1CCC[C@H]1C(=O)NCc1ccccc1)c1ccccc1 | 0 | -8 | 3 | nt | nt | nt | nt | nt
CCC(=O)Nc1cc2nn(-c3ccc(OC)cc3)nc2cc1C | -52 | -1 | -65 | -77 | -103 | -105 | nt | nt
COC(=O)N(C)c1nc2ccccc2s1 | -35 | 2 | -30 | -18 | -44 | -18 | nt | nt
COC(=O)C1CN(Cc2cn(CCC3OCCO3)nn2)CCS(=O)(=O)N1Cc1ccc(Cl)cc1 (stereo unspecified) | 15 | nt | -30 | nt | nt | nt | nt | nt
CC1=C/C(=N\NC(=S)Nc2cccnc2)CC(C)(C)C1 | 39* | 4 | 3 | -19 | -37 | -48 | -16 | 3
Cc1ccnc2nc(C(=O)OCC(=O)Nc3ccc4c(c3)OC(F)(F)O4)nn12 | 3 | -1 | 17 | 22 | 12 | 3 | nt | nt
COc1ccc(N(C)S(=O)(=O)c2cccc(C(=O)Nc3nc4ccccc4[nH]3)c2)cc1 | -10 | -6 | 10 | -22 | 5 | 10 | nt | nt
Cc1cc(NC(=O)c2ccccc2Cl)c(C(C)C)cc1O | -2 | -8 | -8 | 7 | 9 | -5 | nt | nt
SMILES | COUP-TFII inh | GalR3 antagonist | SRC2 inh | LRH-1 inv ag | NCOA1 inh | SRC3 inh | VP16 Luc counter | COUP-TFII conf
C=CCN(C)CC#Cc1ccc(C)cc1 | -13 | nt | -9 | nt | nt | nt | nt | nt
COc1cc(-c2coc3c(C(=O)NCc4ccc(OC)c(OC)c4)cccc23)ccc1O | 67* | -6 | -8 | 38 | -5 | -1 | 0 | 63*
COc1ccc2c(c1)CO[C@H]([C@H](O)CO)[C@H]2/C=C/c1ccccc1 | -10 | nt | 10 | nt | nt | nt | nt | nt
C[C@@H]1CN([C@@H](C)CN(C)C)C(=O)c2cc(NC(=O)Nc3ccccc3)ccc2O[C@@H](C)CCCCO[C@H]1CN(C)S(=O)(=O)c1ccc(F)cc1 | 14 | nt | nt | nt | nt | nt | nt | nt
Cc1nnc(Sc2cc(NCCO)c([N+](=O)[O-])c3nonc23)s1 | -1 | 7 | 7 | -1 | -2 | -7 | nt | nt
Cc1ccc(NC(=O)COc2cccc(C)c2C)cc1S(=O)(=O)N1CCCCCC1 | 15 | 0 | 2 | 7 | 11 | 11 | nt | nt
CCOc1ccc(-n2c(C)c(C(=O)OC)c3cc(O)ccc32)cc1 | 8 | -2 | 15 | -10 | -19 | 17 | nt | nt
O=C(Cc1coc2cc3c(cc12)CCC3)OCC(=O)N1CCCC1=O | 44* | 2 | 54* | 12 | 11 | 26 | 28* | 13
O=C(NCCCN1CCOCC1)c1cc(-c2ccc(Cl)c(Cl)c2)on1 | 2 | -8 | -7 | -11 | -10 | 3 | nt | nt
Cc1cc(N2CCN(C(=O)Oc3ccc([N+](=O)[O-])cc3)CC2)c2ccccc2n1 | 43* | -7 | 24 | 28 | nt | nt | 1 | 20
CCN1/C(=C/C=C/c2oc3ccc(-c4ccccc4)cc3[n+]2CC)Oc2ccc(-c3ccccc3)cc21 | 84* | 1 | 29 | 67 | 59 | 48 | 40* | 94*
CCN1C=CC(=C2C(=O)c3ccccc3C2=O)C=C1 | 70* | -2 | 65* | 0 | 20 | 30 | 31* | 37
Cc1ccc(/C=C2\SC(=S)N(CCCC(=O)NC3CCCC3)C2=O)cc1 | 42* | 1 | 89* | 34 | 59 | 57 | 12 | 21
CCN(CC)C(=O)CN1C(=O)C2CCCCN2C(=O)c2ccccc21 (stereo unspecified) | -2 | nt | 6 | nt | nt | nt | nt | nt
C=CCOC(=O)C1=C(C)N=c2sc(=C3C(=O)N(CC(=O)O)c4ccccc43)c(=O)n2C1c1ccc(OC)cc1 (stereo unspecified) | 21 | nt | 1 | nt | nt | nt | nt | nt
O=C(NCc1cccnc1)/C(=C/c1ccc(-c2ccc(Cl)cc2)o1)S(=O)(=O)c1ccccc1 | 49* | -5 | 66* | 56 | 52 | 68* | 45* | 44*
COc1ccc(NC(=O)N2CCN(c3nc(-c4cccc(OC)c4)cs3)CC2)cc1 | 40* | -7 | 1 | -5 | 3 | 19 | -14 | 14
COc1ccccc1NC(=O)Cn1c(C)cc(=O)c2cccc(OC)c21 | 51* | -3 | 31 | 26 | 33 | 23 | 8 | 42*
